In the library only some 8.8% were active in any assay of this set; here they are far more common.
HttQ103 aggreg = inhibitors of mutant huntingtin aggregate formation in PC12 cells. PC12 HttQ103-GFP aggregates, Acumen cytometry, 40 h. Potency, µM (series often up to 46.1 µM), actives largely listed as inhibitors. actives 1.1% (n = 220,000); note: nearly all actives have a fitted effect of over 60% in size
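Steps: seed 1500 PC12 HTTQ103-GFP cells/well; add tebufenozide, 100 nM final; add compound titration; add ATPLite reagent; quantify GFP aggregates by laser scanning cytometry.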
HTT ATP protect = cytoprotection in Huntington HTT-Q103 PC12 cell model; PC12 HTT-Q103 induced, cytoprotection, ATP luminescence, 40 h; Potency, µM (highest dose often 56.4 µM), actives largely listed as activators; actives 0.14% (n = 230,000); AID 1471; note: nearly all actives have a fitted effect of over 45% in size
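Quantitative HTS on tebufenozide-induced (100 nM) PC12 cells expressing HTTQ103 exon 1–GFP; compounds tested as a concentration series; survival measured via cellular ATP.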
Lamin A splicing = changes lamin A minigene splicing in HeLa cells; Potency, µM (titrated, usually from 46.1 µM), most hits filed as inhibitors; actives 0.01% (n = 200,000); AID 1487; HeLa LMNA splicing GFP/RFP minigene ratio, 48 h; active = well fitted inhibition curve with a large enough effect in the signal ratio, with a control signal flat, not every such curve was filed as active; inconclusive = small, poorly fitted or top-dose-only effect, or effect the other way, or a change in a side signal; the % refers to the signal ratio
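Read-out is the ratio of GFP to DsRed2 object intensity, acquired by 488 nm laser-scanning cytometry on HeLa lamin A-EGFP minigene reporter cells. Compound incubation 48 hrs at 37 °C in Opti-MEM with 2% FBS; DMSO 0.5% final.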
HPGD block = inhibitors of human 15-hydroxyprostaglandin dehydrogenase (HPGD); AID 894; Potency, µM, actives largely listed as inhibitors; purified HPGD, NADH fluorescence kinetic, PGE2 substrate; actives 4.3% (n = 150,000); active = well fitted inhibition curve with a large enough effect, not every such curve was filed as active; inconclusive = small, poorly fitted or top-dose-only effect, or another doubt; inactive = no such curve, though single readings can be large or run the other way
Target sequence (P15428 whole entry, looked up): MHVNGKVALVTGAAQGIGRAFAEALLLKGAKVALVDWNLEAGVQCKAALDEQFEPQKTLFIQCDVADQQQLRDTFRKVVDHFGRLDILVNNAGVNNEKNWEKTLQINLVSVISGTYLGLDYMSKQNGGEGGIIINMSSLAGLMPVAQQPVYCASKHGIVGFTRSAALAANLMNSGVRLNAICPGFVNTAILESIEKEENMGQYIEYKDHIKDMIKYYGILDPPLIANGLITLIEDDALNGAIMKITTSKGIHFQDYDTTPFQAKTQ
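20 nM HPGD preincubated 15 min at room temperature with compound in 50 mM Tris-HCl pH 8, 0.01% Tween 20. Started with 1 mM NAD+ and 30 uM prostaglandin E2; NADH fluorescence (360/450 nm) read 5 times over 30-s intervals, last minus first.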
ALDH1A1 block = inhibitors of human aldehyde dehydrogenase 1A1. P00352. Purified ALDH1A1, NADH fluorescence, propionaldehyde substrate. Potency, µM (series often up to 75.3 µM), hits mostly inhibitors. actives 7.3% (n = 220,000). AID 1030; active = well fitted inhibition curve with a large enough effect, not every such curve was filed as active; inconclusive = small, poorly fitted or top-dose-only effect, or another doubt; inactive = no such curve, though single readings can be large or run the other way
Target sequence (P00352 whole entry, looked up): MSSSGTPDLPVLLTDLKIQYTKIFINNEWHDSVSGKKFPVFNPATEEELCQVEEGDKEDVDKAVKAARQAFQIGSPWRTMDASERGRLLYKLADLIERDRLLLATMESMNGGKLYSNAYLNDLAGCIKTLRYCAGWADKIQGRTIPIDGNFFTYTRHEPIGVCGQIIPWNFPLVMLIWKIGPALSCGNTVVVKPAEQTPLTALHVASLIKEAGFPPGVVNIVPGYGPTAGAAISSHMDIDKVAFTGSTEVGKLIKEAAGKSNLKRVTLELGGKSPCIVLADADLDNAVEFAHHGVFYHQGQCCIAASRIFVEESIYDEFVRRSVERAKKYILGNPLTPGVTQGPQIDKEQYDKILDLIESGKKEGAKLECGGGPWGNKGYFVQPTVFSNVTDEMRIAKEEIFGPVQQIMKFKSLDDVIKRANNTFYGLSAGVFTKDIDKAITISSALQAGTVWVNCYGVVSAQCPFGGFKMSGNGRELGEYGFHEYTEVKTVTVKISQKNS
Each line names hits and unclear results; the compound was inactive in the other large screens. Unless noted, calls come from the whole dose curve; as a rule, active = well fitted curve in the direction sought with a large enough effect; inconclusive = small, poorly fitted or top-dose-only effect, or another doubt; inactive = no such curve, though single readings can be large; an effect the other way counts as inactive or inconclusive.

CCN(CC)C(=O)C1CCCN(c2ccc([N+](=O)[O-])cc2/C=N/NC(=O)c2cccc(O)c2)C1 (configuration not stated)	ALDH1A1 block 28µM
CCOC(=O)C1CCCN(C(=O)c2ccco2)C1 (configuration not stated)	ALDH1A1 block 8.91µM
COC(=O)c1c(NC(=O)c2cccc([N+](=O)[O-])c2)sc(C(N)=O)c1C	HttQ103 aggreg inconclusive, HTT ATP protect inconclusive, Lamin A splicing inconclusive, ALDH1A1 block 7.94µM (no result: HPGD block)
S=C(Nc1cccc(Cl)c1)NC1CCCCC1	none
COc1ccc2c(c1OC)C(=O)OC2[C@H]1c2c(cc3c(c2OC)OCO3)CCN1C (some centres not stated)	none
CN(C)S(=O)(=O)c1cccc(C(=O)NCC2CCCO2)c1 (configuration not stated)	none
Cc1cccc(C)c1NC(=S)NCCCN1CCCC1=O	ALDH1A1 block inconclusive (no result: HTT ATP protect)
O=C(N/N=C/c1cn(-c2ccccc2)nc1-c1cccs1)c1ccc(Cl)cc1	HttQ103 aggreg 11.2µM, Lamin A splicing inconclusive, HPGD block inconclusive, ALDH1A1 block inconclusive
O=C(O)c1cc2c(cc1S(=O)(=O)O)[C@H]1[C@@H]([C@H]3[C@H]2[C@@]2(Cl)C(Cl)=C(Cl)[C@]3(Cl)C2(Cl)Cl)[C@]2(Cl)C(Cl)=C(Cl)[C@@]1(Cl)C2(Cl)Cl	none (no result: HttQ103 aggreg, Lamin A splicing, HPGD block, ALDH1A1 block)
CCOC(=O)CNC(=S)N(Cc1ccccc1F)C1CCCCC1	ALDH1A1 block inconclusive (no result: Lamin A splicing, HPGD block)
Cc1ccc(N2C(=O)CC(N3CCN/C3=C3\CC/C(=C\c4ccccc4)C3=O)C2=O)cc1 (configuration not stated)	none (no result: Lamin A splicing, HPGD block)
Cc1cc(C(=O)CSc2nnnn2C)c(C)n1-c1ccc2c(c1)OCCO2	Lamin A splicing inconclusive, HPGD block 25µM, ALDH1A1 block inconclusive
CCC(=O)Nc1nc2ccc(S(C)(=O)=O)cc2s1	none
CC(NC(=O)c1ccc(Br)s1)C1CCCO1 (configuration not stated)	HPGD block 32µM, ALDH1A1 block inconclusive
C=CCn1c(-c2ccc([N+](=O)[O-])cc2)n[nH]c1=S	none
O=S(=O)(c1cccs1)N1CCN(S(=O)(=O)c2cccs2)CC1	Lamin A splicing inconclusive (no result: HPGD block)
Cc1cc2cc(CNC(=O)Nc3cccc(Cl)c3)ccc2n1C	ALDH1A1 block 22.4µM
CCCc1nc2oc(C(=O)c3ccccc3)c(N)c2c2c1COC(C)(C)C2	ALDH1A1 block 10µM
COc1cccc(CC2CC(=O)N(c3ccc4c(C)cc(=O)oc4c3)C2=O)c1 (configuration not stated)	Lamin A splicing inconclusive, ALDH1A1 block 1.41µM (no result: HPGD block)
Cc1nn(Cc2ccc(C(=O)Nc3nc4c(C)cccc4s3)o2)c(C)c1Br	HttQ103 aggreg 17.8µM, HPGD block inconclusive
COc1ccccc1CNc1ncncc1-c1ccoc1	Lamin A splicing inconclusive, ALDH1A1 block 25.1µM (no result: HttQ103 aggreg)
CCCN1C=CC(=CC=C(C#N)C#N)C=C1	ALDH1A1 block inconclusive (no result: Lamin A splicing, HPGD block)
CC(C)(C)OC(=O)N1CCC(N2CCN(Cc3ccccc3)C(=O)C2=O)CC1	none (no result: HttQ103 aggreg, HTT ATP protect, HPGD block, ALDH1A1 block)
Cc1[nH][nH]c(=O)c1C(c1c(C)[nH][nH]c1=O)c1cn(C)c2ccccc12	ALDH1A1 block inconclusive (no result: Lamin A splicing, HPGD block)
COc1ccc(C(=O)Nc2nnc(S(=O)(=O)N3CCN(c4ccc(F)cc4)CC3)s2)cc1	none (no result: HttQ103 aggreg, HTT ATP protect, HPGD block, ALDH1A1 block)
O=C(CSc1nc2[nH]ncc2c(=O)n1-c1ccccc1)NCc1cccs1	ALDH1A1 block inconclusive (no result: Lamin A splicing, HPGD block)
CC(=O)Nc1ccc(S(=O)(=O)NCc2ccc3c(c2)cc(C)n3C)cc1	HttQ103 aggreg inconclusive, ALDH1A1 block inconclusive
CN(C)c1ncc2nc(-c3ccc(F)cc3)c(=O)n(C[C@H]3CCCO3)c2n1	HTT ATP protect inconclusive, ALDH1A1 block inconclusive (no result: HttQ103 aggreg, HPGD block)
CCOC(=O)C1CCCN(C(=O)c2ccc(C)cc2O)C1 (configuration not stated)	HPGD block 14.1µM, ALDH1A1 block inconclusive
c1csc(CNc2ccnc(-c3ccoc3)n2)c1	Lamin A splicing inconclusive, ALDH1A1 block 11µM (no result: HttQ103 aggreg, HPGD block)
CCCCn1c(CN2CCN(c3ccccc3)CC2)nc2c1c(=O)n(C)c(=O)n2C	HttQ103 aggreg inconclusive, Lamin A splicing inconclusive, ALDH1A1 block inconclusive
CCN(CC(=O)Nc1ccc2c(c1)OCCO2)CC(=O)Nc1ccc2c(c1)OCO2	ALDH1A1 block 10µM (no result: Lamin A splicing, HPGD block)
Cc1ccc([N+](=O)[O-])cc1NC(=S)NC(=O)CC(C)(C)C	HPGD block 16µM
O=C1C=CC2=C3c4cc(O)c(O)cc4C[C@@]3(O)COC2=C1	HTT ATP protect inconclusive, HPGD block 11µM (no result: HttQ103 aggreg, Lamin A splicing)
CCN(CC)S(=O)(=O)c1ccc2c(c1)nc(CN(C)C(=O)Nc1cccc(Cl)c1)n2C	none (no result: HttQ103 aggreg, HTT ATP protect, HPGD block, ALDH1A1 block)
COc1ccc(C(=O)Nc2ccccc2SCc2cc(=O)c3cccc(C)c3[nH]2)cc1	none (no result: HttQ103 aggreg, HTT ATP protect, HPGD block, ALDH1A1 block)
CC(=O)n1c(COS(C)(=O)=O)nc2ccccc21	none (no result: HttQ103 aggreg, Lamin A splicing)
COCC(=O)N1CCC2(CC1)CN(c1ccc(-c3ccccc3)cc1)C2	HPGD block inconclusive, ALDH1A1 block inconclusive (no result: HttQ103 aggreg, Lamin A splicing)
Cc1nc(N2CCOCC2)c2nc(-c3ccccc3)n(CC(C)(C)CN(C)C)c2n1	HPGD block inconclusive, ALDH1A1 block inconclusive (no result: HttQ103 aggreg, Lamin A splicing)
COc1cc2c(cc1OC)-c1cc(N3CCCc4ccccc43)nc(=O)n1CC2	ALDH1A1 block 11.2µM
CC1Cc2ccccc2N1C(=O)CN1C(=O)C(=O)N(Cc2ccccc2)C1=O (configuration not stated)	ALDH1A1 block 31.6µM
CC1(C)S[C@@H]2[C@H](NC(=O)[C@@H](N)c3ccccc3)C(=O)N2[C@H]1C(=O)O[C@H]1OC(=O)c2ccccc21	Lamin A splicing inconclusive, HPGD block inconclusive, ALDH1A1 block 2.8µM
O=C1C2C3C=CC(C2C(=O)N1CCCO)C1C2C(=O)N(CCCO)C(=O)C2C31 (configuration not stated)	ALDH1A1 block 4.47µM
COC(=O)c1c(NC(=O)c2ccccc2)sc(C(N)=O)c1C	Lamin A splicing inconclusive, ALDH1A1 block inconclusive (no result: HPGD block)
O=C(Nc1ccc(Cc2ccncc2)cc1)C1CC1	none
Cc1ccccc1Oc1ccc(-c2nc(N)nc(N)n2)cc1	Lamin A splicing inconclusive, HPGD block 25.1µM, ALDH1A1 block inconclusive
O=C(NNc1c2ccccc2nc2ccccc12)c1ccc(O)cc1	HttQ103 aggreg inconclusive, Lamin A splicing inconclusive
CCc1cccc(C)c1NC(=O)Cn1ccn(Cc2ccc(Cl)cc2)c(=O)c1=O	none (no result: HttQ103 aggreg, HTT ATP protect, HPGD block, ALDH1A1 block)
COc1ccc(-c2csc3ncnc(NCCN4CCOCC4)c23)cc1	HttQ103 aggreg 12.6µM
Cc1cc2cc(CNC(=O)c3ccc(S(=O)(=O)N4CCOCC4)cc3)ccc2n1C	ALDH1A1 block 25.1µM
CCOC(=O)c1noc(C)c1C(=O)Nc1nc(C)cc(C)n1	ALDH1A1 block 20µM (no result: Lamin A splicing, HPGD block)
O=C(c1ccc(S(=O)(=O)N2CCOCC2)cc1)N1CCN(c2ccccn2)CC1	ALDH1A1 block inconclusive (no result: Lamin A splicing, HPGD block)
O=C(CN1CCN(c2ccccn2)CC1)Nc1ccc(Oc2ccccc2)cc1	ALDH1A1 block 25µM
O=C(NNc1nc(=O)c2cccnc2s1)c1ccccc1O	HttQ103 aggreg 7.94µM (no result: Lamin A splicing, HPGD block)
O=C(O)CCN1C(=S)CSC1=S	none (no result: HttQ103 aggreg, Lamin A splicing)

Source: PubChem BioAssay
